Here are results for 44 sequences from the supplement of paper PMC11417369.

The full ranking holds about 25,000 sequences; the median of “ln(normalized median fluorescence intensity)” is about 9.7, and the highest 2% start at about 11. The list comes from a sample in which the highest values are over-represented; it also holds similar and randomly drawn sequences.

The subject of this experiment is PfAP2-HC AP2 domain (GST-tagged). Put plainly: gcPBM binding intensity (ln(normalized median fluorescence intensity)); higher = stronger DNA binding. The gist of the method: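 Probes on an Agilent 4 × 180k array were primer-extended, double-stranded and 36 bp long, taken from intergenic genomic regions, with negative controls added. GST-tagged P. falciparum DNA-binding domains from E. coli, about 25 μg on average, were applied to the array for 1 h in 1× PBS containing 1% milk, 0.2 mg/ml BSA, 0.5% salmon testes DNA and 0.03% Triton X-100. Binding intensity, obtained after Alexa488 anti-GST antibody detection and a 488 nm scan, is the highest Masliner-normalised natural-log median intensity across replicate spots of either probe orientation.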
Take “ATATTGTAAGTAAAATGTAATAAATATAATAAAATA [CACACA_negctrl_site697]”: the “gcPBM binding intensity (ln)” value came out at 9.76.

Regarding “AGAACAATTCTGTGGTGTACCAAAAAAAATTTAATT [XGTACX_site8082]”, the “gcPBM binding intensity (ln)” value was 9.8.

For the sequence “AAAAAAACACACACATATATATATATATATATATAT [GTGCAC_negctrl_site498]”, the “gcPBM binding intensity (ln)” value came out at 10.3.

On to “TGTATATTTGATTCATGTACATATTTTATTTTAACT [XGTACX_site5169]”, for which the “gcPBM binding intensity (ln)” value turned out to be 9.72.

Consider “TACAAACAGACATATACACACAAAAAAAAAATAAAA [CACACA_site2562]”, for which the “gcPBM binding intensity (ln)” value came to 9.89.

“TAAATTAAAAAAAATACACACACACCGACACATATA [CACACA_site9084]”: the “gcPBM binding intensity (ln)” value was found to be 10.6.

As for “ATTTGAAATGCATGAACACACACAGCTATAAATGCA [CACACA_site8229]”, the “gcPBM binding intensity (ln)” value was 9.82.

For the sequence “AAAAAAAAAAAAAAAAGTACTAATTGAATATTAAAC [XGTACX_site3383]”, the “gcPBM binding intensity (ln)” value was determined as 9.44.

As to “TTTTTTTTTTTGATTTGTACACAAAAAAAATATATG [XGTACX_site4547]”, the “gcPBM binding intensity (ln)” value was found to be 9.42.

“TTATTTTACTTTTATGCAACTAAAAATATTGCTATA [XGTACX_negctrl_site277]”: the “gcPBM binding intensity (ln)” value was 9.6.

As to “TACATATTACTATTCAGTACATATTTTTTTTTCATT [XGTACX_site7468]”, the “gcPBM binding intensity (ln)” value amounted to 9.81.

As to “AAAAAAAAAAAATTCACACACATATAAAAAATTAAG [CACACA_site728]”, the “gcPBM binding intensity (ln)” value turned out to be 10.

On to “CAAACATATTAATGTACACACACCCACCCACAAACA [CACACA_site2752]”, for which the “gcPBM binding intensity (ln)” value is 10.4.

Consider “CACAAAGACACAAACACACACACACCCACATACATA [CACACA_site452]”, for which the “gcPBM binding intensity (ln)” value is 10.5.

For the sequence “AATATATATTAAATATGTACTTATTTTTTGGTTGCT [XGTACX_site3613]”, the “gcPBM binding intensity (ln)” value came to 9.63.

Take “AGAGAATAAATATAAAGTACATATATAAATATATAT [XGTACX_site5055]”: the “gcPBM binding intensity (ln)” value worked out at 9.7.

On to “TTTATTCAAATATAATGTACTTTCTACAAATTCAAT [XGTACX_site8119]”, for which the “gcPBM binding intensity (ln)” value stood at 9.43.

For the sequence “ATATATATTTATTTATGTACGAATAAATTTACGAAT [XGTACX_site5190]”, the “gcPBM binding intensity (ln)” value was 9.51.

For the sequence “AAAATACACAGACACACACACATATAAATAAATATT [CACACA_site7871]”, the “gcPBM binding intensity (ln)” value was 10.8.

Regarding “ATATAACAGAAACACACACACATATATATATATTAT [CACACA_site4140]”, the “gcPBM binding intensity (ln)” value was 11.3.

As for “AAAATACACGCATACACACACACACCGACACATATA [CACACA_site4523]”, the “gcPBM binding intensity (ln)” value was 10.7.

Consider “AGAAAGAAAGAATACACACACACATATATATATATC [CACACA_site3744]”, for which the “gcPBM binding intensity (ln)” value is 11.5.

For the sequence “ATATAAATATAGTGTGCACACACATAATATATATAT [CACACA_site8713]”, the “gcPBM binding intensity (ln)” value came out at 10.4.

Take “ATACATTTTTGTAAAAGTACATATACATGCCCCCTT [XGTACX_site1367]”: the “gcPBM binding intensity (ln)” value worked out at 9.72.

For “TATAAATATACAAACACACATACAAACATATATATA [CACACA_site1120]”, the “gcPBM binding intensity (ln)” value came to 10.2.

Turning to “AAGGATATAACATACACACACACACCGATATATATA [CACACA_site6136]”, the “gcPBM binding intensity (ln)” value was 10.6.

As for “CACACGCACGAACACACACACACACGCACGCACATA [CACACA_site6305]”, the “gcPBM binding intensity (ln)” value is 10.7.

For the sequence “TAAAATAAAACAAACACACACACACCCCCACAAAAA [CACACA_site3850]”, the “gcPBM binding intensity (ln)” value amounted to 10.8.

Take “AAAAAATTAACCGTAACACACACACCGATATATATA [CACACA_site9312]”: the “gcPBM binding intensity (ln)” value stood at 10.5.

On to “CGCATACACGGACACACACACACATATATATATATA [CACACA_site4520]”, for which the “gcPBM binding intensity (ln)” value worked out at 10.9.

On to “AAAAAAAAAAAAAAAAGTACAAATTTAAAAATGTGT [XGTACX_site112]”, for which the “gcPBM binding intensity (ln)” value was found to be 9.44.

In the case of “TAAAGAAATAAATACATACACACATATATATATATA [CACACA_site3363]”, the “gcPBM binding intensity (ln)” value worked out at 9.89.

Regarding “GTTATAAATAAATATACACACATATATAAAATACAT [CACACA_site7146]”, the “gcPBM binding intensity (ln)” value was 9.97.

Take “CAATATAAAAAACACACGCACACAAAAAAAAAAAAA [CACACA_site3521]”: the “gcPBM binding intensity (ln)” value stood at 10.3.

For the sequence “GACATATTCCCCCCCACACACACACCCACATACATA [CACACA_site2302]”, the “gcPBM binding intensity (ln)” value came out at 11.1.

“ATGCTTTTGTCATGTGCACACACGTATATATTATAT [CACACA_site4163]”: the “gcPBM binding intensity (ln)” value is 10.3.

Take “AAATATAAAAATAGCACACATATATACATATATATA [CACACA_site56]”: the “gcPBM binding intensity (ln)” value came to 9.88.

For “TACAAAAGCTATAACATTCACCACATTATAAAAATA [CACACA_negctrl_site1112]”, the “gcPBM binding intensity (ln)” value came to 9.78.

Turning to “TATTACCCATATTATACACACATATATTATATATAT [CACACA_site1567]”, the “gcPBM binding intensity (ln)” value amounted to 10.2.

With “TAAATATATAAATACACACACACCAAAGCAATAGAT [CACACA_site5605]”, the “gcPBM binding intensity (ln)” value was found to be 10.5.

Turning to “TACCCACGTATATATATACACACTAATATACACCCA [CACACA_site9381]”, the “gcPBM binding intensity (ln)” value came out at 9.88.

Turning to “TAAAATATAAAACACACACACATATATATATATATT [CACACA_site224]”, the “gcPBM binding intensity (ln)” value came to 10.3.

“GTGTACAAAATATGGTAATAAAGTAGTTACATGAAT [CACACA_negctrl_site1775]”: the “gcPBM binding intensity (ln)” value stood at 9.86.

Consider “TGCACCCACCAACACACACACAACTAAAAAATAATG [CACACA_site2566]”, for which the “gcPBM binding intensity (ln)” value came out at 10.5.
